Experimental data reported in PubChem BioAssay (NCATS).
Inconclusive results are not listed. The call rests on the fitted dose curve; in most records, active means well fitted curve in either direction with a large enough effect (not every such curve was filed as active); inconclusive means small, poorly fitted or top-dose-only effect, or another doubt; inactive means flat fitted curve, though single readings scatter.

experiment: NFAT Signaling Pathway (AID 444); conditions: Jurkat NFAT-bla M1, carbachol, beta-lactamase ratio, 5 h; at 7.69 µM (top of the series) unless noted;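 further: carbachol stimulus at about its EC50 of 1 µM final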
Method in brief: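 Read-out: CCF4 FRET ratio (460 nm/530 nm) after 1 h RT dye loading, used for %activity and AC50 from titration series. Cells: Jurkat NFAT-β-lactamase/M1 line, treated with compound plus 1 uM carbachol for 5 h, 37 °C.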
On the % scale 0 is the no-effect control and ±100 the full control effect.

Activity change, negative = inhibition, inactive:
Cc1ccccc1-c1nccc(NCc2cccs2)n1 1.22%
FC(F)(F)c1ccccc1-c1nc(NCCN2CCOCC2)c2ccccc2n1 6.4%
COc1ccc(-c2nc3cnc(Oc4cccc(Cl)c4)nc3n(C3CC3)c2=O)cc1 -3.56%
N#CCCn1c(=O)c(-c2ccc(F)cc2)nc2cnc(N3CCOCC3)nc21 13.6%
CS(=O)(=O)Nc1cccc(-c2ccc3ncnc(NC4CC4)c3c2)c1 -15.5%
Cc1ccccc1-c1ccc2ncnc(NC3CC3)c2c1 3.53%
c1cncc(CNc2ncncc2-c2cccnc2)c1 1.94%
Clc1ccccc1-c1nccc(NCc2cccs2)n1 0.38%
O=c1c(-c2ccc(F)cc2)nc2cnc(Oc3ccccc3)nc2n1Cc1cccs1 2.8%
FC(F)(F)c1ccccc1-c1nc(NCc2cccs2)c2ccccc2n1 -18.2%
COc1ccc(Oc2ncc3nc(-c4cn(C)c5ccccc45)c(=O)n(C4CC4)c3n2)cc1 9.91%
COc1ccc(-n2c(=O)c(-c3ccc(F)cc3)nc3cnc(N4CCOCC4)nc32)cc1 12.6%
CC(=O)NCCNc1ncnc2ccc(-c3ccoc3)cc12 17.6%
c1csc(CNc2ncnc3ccc(-c4ccoc4)cc23)c1 1.06%
Cc1ccccc1-c1cc(N2CCN(C)CC2)ncn1 -7.69%
c1nc(NC2CCNCC2)c2cc(-c3ccoc3)ccc2n1 12.3%
CN1CCN(c2ccnc(-c3ccoc3)n2)CC1 -15.5%
COc1cccc(Cn2c(=O)c(-c3cccs3)nc3cnc(N(C)C)nc32)c1 23.2%
Cc1nc2cnc(OCc3ccccc3)nc2n(C)c1=O -3.24%
COc1ccccc1CCn1c(=O)c(-c2cccc(F)c2)nc2cncnc21 -17.1%
CN(C)c1ncnc2ccc(-c3ccoc3)cc12 1.35%
COc1cccc(Nc2ncc3nc(CCc4ccccc4)c(=O)n(C)c3n2)c1 21.6%
COCCNc1ncnc2ccc(-c3ccccc3C)cc12 10.4%
COc1ccc(-c2nc3cnc(Oc4ccccc4)nc3n(CCC#N)c2=O)cc1 -15.1%
COc1cccc(Nc2ncc3nc(-c4ccc(Cl)cc4)c(=O)n(C4CC4)c3n2)c1 -4.19%
CCNc1ncc2nc(-c3cn(C)c4ccccc34)c(=O)n(C)c2n1 2.68%
COc1ccc(Oc2ncc3nc(-c4ccc(OC)cc4)c(=O)n(C)c3n2)cc1 -4.34%
Cc1nc2cnc(N3CCOCC3)nc2n(C[C@H]2CCCO2)c1=O -4.93%
COc1cccc(Cn2c(=O)c(-c3ccc(F)cc3)nc3cnc(OC)nc32)c1 -0.296%

experiment: Stat Signaling Pathway (AID 446); conditions: ME-180 (cervical carcinoma) SIE beta-lactamase reporter, IL-6 stimulated, 5 h; at 7.69 µM (top of the series) unless noted;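 further: ME-180 cervical cancer cells given 40 pM IL-6 alongside compound; SIE-controlled beta-lactamase reporter measured as 460/530 nm FRET emission ratio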
Method in brief: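 Emission at 460 and 530 nm (excitation 405 nm) reports SIE-controlled beta-lactamase in ME-180 cells. Cells received compound with 40 pM IL-6 for 5 hrs at 37 C; data scaled between 300 pM IL-6 and 125 nM JAK-inhibitor controls.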

activity, negative = inhibition, inactive:
Cc1ccccc1-c1nccc(NCc2cccs2)n1 3.98%
FC(F)(F)c1ccccc1-c1nc(NCCN2CCOCC2)c2ccccc2n1 3.19%
COc1ccc(-c2nc3cnc(Oc4cccc(Cl)c4)nc3n(C3CC3)c2=O)cc1 15%
N#CCCn1c(=O)c(-c2ccc(F)cc2)nc2cnc(N3CCOCC3)nc21 10.6%
CS(=O)(=O)Nc1cccc(-c2ccc3ncnc(NC4CC4)c3c2)c1 -20.6%
CN1CCN(c2ncc3nc(CCc4ccccc4)c(=O)n(C4CC4)c3n2)CC1 -7.8%
c1cncc(CNc2ncncc2-c2cccnc2)c1 12.2%
Clc1ccccc1-c1nccc(NCc2cccs2)n1 1.89%
O=c1c(-c2ccc(F)cc2)nc2cnc(Oc3ccccc3)nc2n1Cc1cccs1 1.3%
FC(F)(F)c1ccccc1-c1nc(NCc2cccs2)c2ccccc2n1 -11.7%
COc1ccc(Oc2ncc3nc(-c4cn(C)c5ccccc45)c(=O)n(C4CC4)c3n2)cc1 19%
CC(=O)NCCNc1ncnc2ccc(-c3ccoc3)cc12 3.17%
COCCNc1ncnc2ccc(-c3cccc(NS(C)(=O)=O)c3)cc12 -4.92%
c1csc(CNc2ncnc3ccc(-c4ccoc4)cc23)c1 -21%
Cc1ccccc1-c1cc(N2CCN(C)CC2)ncn1 -0.251%
c1nc(NC2CCNCC2)c2cc(-c3ccoc3)ccc2n1 -3%
CN1CCN(c2ccnc(-c3ccoc3)n2)CC1 11.2%
COc1cccc(Cn2c(=O)c(-c3cccs3)nc3cnc(N(C)C)nc32)c1 11.2%
Cc1nc2cnc(OCc3ccccc3)nc2n(C)c1=O -5.11%
COc1ccccc1CCn1c(=O)c(-c2cccc(F)c2)nc2cncnc21 3.83%
CN(C)c1ncnc2ccc(-c3ccoc3)cc12 -10.6%
COc1cccc(Nc2ncc3nc(CCc4ccccc4)c(=O)n(C)c3n2)c1 -7.18%
COCCNc1ncnc2ccc(-c3ccccc3C)cc12 -16.2%
COc1ccc(-c2nc3cnc(Oc4ccccc4)nc3n(CCC#N)c2=O)cc1 -20%
COc1cccc(Nc2ncc3nc(-c4ccc(Cl)cc4)c(=O)n(C4CC4)c3n2)c1 -10.8%
CCNc1ncc2nc(-c3cn(C)c4ccccc34)c(=O)n(C)c2n1 -2.13%
COc1ccc(Oc2ncc3nc(-c4ccc(OC)cc4)c(=O)n(C)c3n2)cc1 -16.5%
Cc1nc2cnc(N3CCOCC3)nc2n(C[C@H]2CCCO2)c1=O -8.29%
COc1cccc(Cn2c(=O)c(-c3ccc(F)cc3)nc3cnc(OC)nc32)c1 6.3%
